Screening results deposited in PubChem BioAssay by National Center for Advancing Translational Sciences (NCATS).
HEK293 tox: qHTS of GLP-1 Receptor Inverse Agonists: Cytotox Screen; HEK293 cAMP-luciferase reporter cells, luminescence, 24 h; Potency, µM (top dose mostly 38.3 µM), inactives show top-dose activity change, negative = inhibition, hits mostly inhibitors; 410,000 tested, 0.13% active; AID 624418, 2012;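 also: loss of luciferase light is scored as toxicity; potency is read from the fitted curve at half-maximal effect; % is scaled to controls: 0 for no effect and ±100 for the full control effect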
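A 23 nL compound transfer followed 12 hours of cell culture at 37 deg C; exposure then lasted 24 hr. Luciferase assay detection reagent was dispensed and plates read for luminescence after a 12 min room-temperature wait.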
NPSR antagonist: qHTS Assay for Antagonists of the Neuropeptide S Receptor: cAMP Signal Transduction; 220,000 tested, 1% active; Q6W5P4; Potency, µM (titrated, usually from 38.3 µM), inactives show top-dose activity change, negative = inhibition, most hits filed as inhibitors; CHO-NPSR cells, cAMP TR-FRET, antagonist mode; also: potency is read from the fitted curve at half-maximal effect; % is scaled to controls: 0 for no effect and ±100 for the full control effect; nearly all actives have a fitted effect of over 50% in size
TSHR antagonist: Antagonists of the Thyroid Stimulating Hormone Receptor: HTS campaign; TSHR-expressing cells, TSH-stimulated cAMP HTRF, 2 h; hits give low values; activity change, negative = inhibition, % at 11.5 µM; 330,000 tested, 0.2% active; AID 504810, 2011;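 active = activity change below a set negative limit, meaning inhibition stronger than a set level, cut at about -70% in these data; inconclusive = activity change between two set negative limits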; also: % is scaled to controls: 0 for no effect and ±100 for the full control effect
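TSHR-expressing cells, 200/well, pre-treated with compound, then stimulated with EC80 TSH (4nM final) for 2 hours at 37 deg C. cAMP measured by competitive HTRF: anti-cAMP cryptate antibody in lysis buffer plus cAMP-d2, read after 30 minutes at room temperature.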
RXFP1 ag: qHTS Assay for Agonists of the Relaxin Receptor RXFP1. 370,000 tested, 0.3% active. Potency, µM (highest dose often 57.5 µM), inactives show at the top dose activation, usual class: activators. Relaxin receptor 1 (Homo sapiens), Q9HBX9. HEK293T-RXFP1 cAMP TR-FRET, 30 min; response scale: percent of porcine relaxin response, buffer zero; also: potency is read from the fitted curve at half-maximal effect; % is scaled to controls: 0 for no effect and ±100 for the full control effect; nearly all actives have a fitted effect of over 60% in size
Target sequence (Q9HBX9 whole entry, looked up): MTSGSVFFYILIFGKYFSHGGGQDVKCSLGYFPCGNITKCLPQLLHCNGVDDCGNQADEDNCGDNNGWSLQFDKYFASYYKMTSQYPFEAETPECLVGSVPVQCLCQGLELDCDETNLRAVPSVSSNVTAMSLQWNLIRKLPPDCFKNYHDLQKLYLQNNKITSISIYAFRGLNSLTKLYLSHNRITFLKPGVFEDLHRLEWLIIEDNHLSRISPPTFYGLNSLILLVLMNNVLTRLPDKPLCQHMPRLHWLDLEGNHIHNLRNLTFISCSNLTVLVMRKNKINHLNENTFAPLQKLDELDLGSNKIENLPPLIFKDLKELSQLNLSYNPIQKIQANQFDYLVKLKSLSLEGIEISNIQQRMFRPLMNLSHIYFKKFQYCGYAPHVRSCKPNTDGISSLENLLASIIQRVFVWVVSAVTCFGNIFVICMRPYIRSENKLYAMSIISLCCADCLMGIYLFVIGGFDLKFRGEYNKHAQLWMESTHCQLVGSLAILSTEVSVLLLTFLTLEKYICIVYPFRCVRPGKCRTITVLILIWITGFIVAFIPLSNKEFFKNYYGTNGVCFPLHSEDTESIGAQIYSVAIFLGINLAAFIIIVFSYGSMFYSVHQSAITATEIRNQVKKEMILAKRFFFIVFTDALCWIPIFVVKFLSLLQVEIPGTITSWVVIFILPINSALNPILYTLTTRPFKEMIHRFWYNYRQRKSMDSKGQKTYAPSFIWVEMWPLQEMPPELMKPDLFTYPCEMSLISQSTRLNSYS
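cAMP rise read by TR-FRET after 30 min, 37C compound exposure (up to 58 uM) in RXFP1-transfected HEK293 cells with Ro 20174 present. EC50 from Hill-equation fits, with 29 nM porcine relaxin as 100% and buffer as basal.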
PTHR1 ag: qHTS for PTHR1 Agonists: Primary Screen | Parathyroid hormone/parathyroid hormone-related peptide receptor (Homo sapiens), Q03431 | AID 743266, 2014 | Potency, µM (titrated, usually from 115 µM), without a hit: at the top dose activation, most hits filed as activators | HEK293 GP2 PTHR1 cells, GloSensor cAMP luminescence, 1 h | 410,000 tested, 0.075% active; also: potency is read from the fitted curve at half-maximal effect; nearly all actives have a fitted effect of over 55% in size
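HEK-293-derived GP2 cells expressing PTHR1 and a GloSensor cAMP reporter, 3,000/well, plated overnight, given luciferin plus IBMX (each 0.5 mM as added) for 1 h at 37 °C, then compound for 1 h at 37 °C. Luminescence was read after 15 min at room temperature.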
RXFP1 antagonist: qHTS Assay for Antagonists of the Relaxin Receptor RXFP1. 350,000 tested, 0.59% active. AID 1259400, 2018. Relaxin receptor 1 (Homo sapiens), Q9HBX9. activity change, negative = inhibition, % at 57.5 µM. HEK293-RXFP1, relaxin-stimulated cAMP HTRF, 30 min; hits give low values;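 active = activity change of -60% or lower, but not beyond a set lower limit; inconclusive = change between -60% and -40%, or beyond the set limit; inactive = change above -40%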; also: % is scaled to controls: 0 for no effect and ±100 for the full control effect
Numbers without * were called inactive; ! = repeats disagree; [ ] = remark or other dose. Many of the other results were omitted from the sample, so hits are more common in it than they were. Unless noted, calls follow the shape of the dose curve; as a rule, active = well fitted curve in the direction sought with a large enough effect; inconclusive = small, poorly fitted or top-dose-only effect, or another doubt; inactive = no such curve, though single readings can be large; an effect the other way counts as inactive or inconclusive.

For Oc1ccc(Cl)cc1Cc1ccccc1 the results were HEK293 tox 5%, PTHR1 ag -14% and RXFP1 antagonist -82*!.
For CC(C)n1c(O)c(C2c3cc(Cl)ccc3Oc3[nH]c(=O)n(C(C)C)c(=O)c32)c(=O)[nH]c1=O (configuration not stated) the results were HEK293 tox inconclusive, NPSR antagonist inconclusive, TSHR antagonist 18, RXFP1 ag 1%, PTHR1 ag -29% and RXFP1 antagonist -84*.
Screening COc1cc(/C=C2\CC(C(C)(C)C)C/C(=C\c3cc(OC)c(OC)c(OC)c3)C2=O)cc(OC)c1OC (configuration not stated) returned HEK293 tox inconclusive, TSHR antagonist 4, RXFP1 ag 5%, PTHR1 ag -58% and RXFP1 antagonist -4.
`CCN(CC)C(C)C(=O)c1ccccc1` (configuration not stated) gave RXFP1 antagonist -3.
Screening ClCCN1CCCC1 returned RXFP1 antagonist 2.
FC(F)(F)c1ccccc1CNCCc1c[nH]c2ccccc12 was read as HEK293 tox 19%, TSHR antagonist -8, RXFP1 ag 0%, PTHR1 ag -6% and RXFP1 antagonist -101*.
Screening Cc1cc(C)n(-c2ccc(NN=C(C#N)C#N)cc2)n1 returned HEK293 tox inconclusive, NPSR antagonist inconclusive, TSHR antagonist -29, RXFP1 ag -1%, PTHR1 ag -28% and RXFP1 antagonist -14.
CSc1ccc(C(=O)C2CCCN(Cc3cnc(SC)nc3)C2)cc1 (configuration not stated) was read as HEK293 tox -5%, NPSR antagonist 35%, TSHR antagonist -5, RXFP1 ag -2%, PTHR1 ag -82% and RXFP1 antagonist -1.
Screening O=C(CCl)Nc1cc(SCC(O)CO)cc([N+](=O)[O-])c1 (configuration not stated) returned HEK293 tox 4µM*, NPSR antagonist 6%, TSHR antagonist -11, RXFP1 ag 3%, PTHR1 ag -46% and RXFP1 antagonist -28.
Screening COc1ccc(CS(=O)(=O)/C(Cl)=C(/Cl)C(=O)Nc2ccc(OC)nc2)cc1 returned HEK293 tox 11µM*, NPSR antagonist 6.3µM*, TSHR antagonist -43, RXFP1 ag 0%, PTHR1 ag -13%[57.5 µM] and RXFP1 antagonist -28.
`COc1ccccc1/C=C/C=N/n1c(-c2ccc(Cl)cc2)n[nH]c1=S` gave HEK293 tox -1%, NPSR antagonist 22%, TSHR antagonist 5, RXFP1 ag -1%, PTHR1 ag inactive and RXFP1 antagonist -63*.
Screening O=c1[nH]c(=S)[nH]c(O)c1N=Nc1ccc(SC(F)F)cc1 returned HEK293 tox -25%, NPSR antagonist 15%, TSHR antagonist 0, RXFP1 ag 12%, PTHR1 ag -82% and RXFP1 antagonist -71*.
`CCN(CC)C(=O)[C@@H]1C=C2c3cccc4[nH]cc(c34)C[C@H]2N(C)C1` gave RXFP1 antagonist 8.
Screening CC[n+]1c(-c2ccccc2)c2cc(N)ccc2c2ccc(N)cc21 returned HEK293 tox inconclusive, PTHR1 ag inactive and RXFP1 antagonist -85*!.
`N=c1c2c(n(Cc3ccc(Cl)cc3Cl)c3c1CCC3)CCCC2` gave HEK293 tox -17%, NPSR antagonist -11%[46.1 µM], TSHR antagonist -4, RXFP1 ag 2%, PTHR1 ag -75%[57.5 µM] and RXFP1 antagonist 7.
For Nc1c(C(=O)NCc2ccco2)c2nc3ccccc3nc2n1Cc1ccccc1 the results were HEK293 tox 166%, NPSR antagonist inconclusive, TSHR antagonist -2, RXFP1 ag 2%, PTHR1 ag -17% and RXFP1 antagonist -9.
`O=C1OC(CCN2CCCCC2)OC1(c1ccccc1)c1ccccc1` (configuration not stated) gave RXFP1 antagonist 21.
Cc1ccc(-n2c(C)nc3ccccc3c2=O)c(C)c1 was read as HEK293 tox -1%, NPSR antagonist 17%, TSHR antagonist -72*, RXFP1 ag -1%, PTHR1 ag inactive and RXFP1 antagonist 0.
Screening N#CC(C#N)=NNc1ccc(-n2ccc(C(F)(F)F)n2)cc1 returned HEK293 tox inconclusive, NPSR antagonist 2.5µM*, TSHR antagonist -76*, RXFP1 ag 1%, PTHR1 ag -41% and RXFP1 antagonist inconclusive.
`Cc1ccc(/C=C2\C(=O)NC(=S)N(c3ccc(F)cc3)C2=O)s1` gave HEK293 tox 11%, NPSR antagonist 22%, TSHR antagonist 1, RXFP1 ag 0%, PTHR1 ag -42% and RXFP1 antagonist -29.
`Cc1ccc(NC(=O)CN(C)C(=O)Cn2ncc(Cl)c(Cl)c2=O)cc1` gave HEK293 tox inconclusive, NPSR antagonist -35%, TSHR antagonist 3, RXFP1 ag 0% and PTHR1 ag -24%.
CCc1cccc(NC(=O)c2ccc(NC(=O)N3CCSc4ncccc43)cc2)c1 was read as HEK293 tox -10%, RXFP1 ag 1%, PTHR1 ag -32% and RXFP1 antagonist -14.
`C=CCN1C(=O)NC(=O)/C(=C\c2ccc(-c3ccccc3[N+](=O)[O-])o2)C1=O` gave HEK293 tox inconclusive, NPSR antagonist -44%, TSHR antagonist -13, RXFP1 ag -2%, PTHR1 ag -2% and RXFP1 antagonist -101*.
CC(C)(C)c1nc(N2CCN(C(=O)c3ccco3)CC2)c2nnn(Cc3ccccc3Cl)c2n1 was read as HEK293 tox -29%, NPSR antagonist 10µM*, TSHR antagonist inconclusive, RXFP1 ag 3%, PTHR1 ag -26% and RXFP1 antagonist -11.
For Oc1cc(Cl)ccc1Oc1ccc(Cl)cc1Cl the results were HEK293 tox inconclusive, PTHR1 ag -79% and RXFP1 antagonist -77*!.
Screening COc1ccc(N2C(=O)/C(=C/C=C/c3ccccc3[N+](=O)[O-])C(=O)NC2=S)cc1 returned HEK293 tox 4%, NPSR antagonist 10µM*, TSHR antagonist 5, RXFP1 ag 1%, PTHR1 ag -61% and RXFP1 antagonist -77*.
